Data from the supplement of paper PMC6555819.

Experiments:
Assay in all cases: PBM binding z-score (relative to random genomic background probes); higher = stronger binding; sequences stand for … in GC…GCGATTGACAGCGTAGAATGAAGG
[1] = system: FXR:RXRa (NR concentration 270 nM, RXRa partner concentration 90 nM)
How it was run: (§1)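 Custom Agilent 4×180K protein-binding microarrays carried double-stranded probes, each with a 34-nt variable region. These regions held direct-repeat seeds, single-nucleotide variants, half-site ablations and random human genomic background sequences. Ligand-free nuclear receptor dimers were incubated on the arrays for 1 h, antibodies against each partner (one per run) detected binding, and scanned fluorescence was regression-normalized. Binding z-scores take the random background probes as reference.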

[2] = system: LXRa:RXRa (NR concentration 270 nM, RXRa partner concentration 90 nM)
How it was run: as §1

[3] = system: LXRa homodimer (NR concentration 270 nM)
How it was run: as §1

[4] = system: LXRb:RXRa (NR concentration 270 nM, RXRa partner concentration 90 nM)
How it was run: as §1

[5] = system: LXRb homodimer (NR concentration 270 nM)
How it was run: as §1

[6] = system: PPARa:RXRa (NR concentration 270 nM, RXRa partner concentration 90 nM)
How it was run: as §1

[7] = system: PPARg:RXRa (NR concentration 180 nM, RXRa partner concentration 90 nM)
How it was run: as §1

[8] = system: PPARg:RXRa 270nM:90nM, anti-RXR (NR concentration 270 nM, RXRa partner concentration 90 nM)
How it was run: as §1

[9] = system: PPARg:RXRa 30nM:10nM, anti-RXR (NR concentration 30 nM, RXRa partner concentration 10 nM)
How it was run: as §1

[10] = system: PPARg:RXRa 90nM:30nM, anti-RXR (NR concentration 90 nM, RXRa partner concentration 30 nM)
How it was run: as §1

| Sequence | PBM binding z-score [1] | PBM binding z-score [2] | PBM binding z-score [3] | PBM binding z-score [4] | PBM binding z-score [5] | PBM binding z-score [6] | PBM binding z-score [7] | PBM binding z-score [8] | PBM binding z-score [9] | PBM binding z-score [10] |
| --- | --- | --- | --- | --- | --- | --- | --- | --- | --- | --- |
| TGAATGAGGTTATAAAATCAGGGAACGTTGCAAA | 0.804 | 0.908 | -0.31 | 1.02 | 0.05 | 2.15 | 0.802 | 1.19 | 0.684 | 1.09 |
| ATATGTAGGTTAAGGGTGATTCAGGTTGGTTCGC | 0.984 | 1.63 | 0.808 | 1.73 | 0.807 | 4.98 | 9.36 | 8.2 | 8.53 | 9.45 |
| TCTCGGGGGACACGAAAGGTCAGAGCTCGACATC | 4.5 | 5.39 | 3.18 | 5.47 | 5.76 | 5.03 | 3.63 | 4.96 | 3.73 | 4.14 |
| ATATGTAGGTTATCTGGTCATTCAGTTTGCGCAT | 1.2 | 1.28 | 1.15 | 1.21 | 0.901 | 3.58 | 5.56 | 4.79 | 2.32 | 4.3 |
| GTACCAAGGTGTATAGGTCGTTGATGAGTAGGCG | 0.26 | 0.421 | -0.0152 | 0.029 | -0.37 | 0.871 | 0.775 | 0.814 | 0.27 | 0.71 |
| CCTAGCAGGCCGGGGTCACTCAAGCATTTCGCTT | 4.66 | 3.63 | -0.0184 | 3.88 | -0.234 | 4.93 | 2.5 | 3.86 | 0.906 | 2.54 |
| AGTCAAAGTTCAGGACGAGGTAACGTGAAGCACG | 4.49 | 3.69 | 1 | 1.68 | -0.0491 | 3.33 | 4.84 | 4.84 | 2.04 | 4.12 |
| CGTCAAAGTTCCAGGTAACGTAACAGAAAGCAGC | -0.0989 | -0.25 | -0.161 | 0.0165 | 0.0494 | 0.154 | 0.501 | 0.0886 | -0.125 | 0.0621 |
| TCTCGGAGGACACGAAAGTTCAGAGCTCGACATC | 1.03 | 2.18 | 2.89 | 0.952 | -0.575 | 1.14 | 0.211 | 1.25 | 2.34 | 1.81 |
| ACTAGTTGGTCAGCTGAAGTCACACACAATTCGG | -0.0902 | -0.0916 | 0.115 | 0.118 | 0.19 | -0.0344 | 0.754 | 0.0912 | -0.0266 | 0.0351 |
| GCTTGAAGATCAAGGTTAAGAAAGACTAAGCTAA | 0.0422 | 0.502 | -0.466 | 0.434 | -0.944 | 1.44 | 0.0751 | 0.707 | 0.116 | 0.552 |
| CAAACTAGGTCACGAAAGGTCAAAGGCGAATGAC | 7.72 | 8.23 | 7.26 | 7.15 | 2.21 | 6.78 | 10.6 | 8.54 | 7.17 | 8.65 |
| CCTGTTAGGTCAATGGTCAGCTAAAGCAGCTCGC | 3.84 | 2.92 | 0.645 | 2.06 | 1.38 | 3.49 | 3.07 | 4.36 | 2.03 | 3.91 |
| CGGCCAAGGTCATAGGAGGTCAGTGAAGACAGAT | 7.73 | 7.58 | 4.26 | 6.03 | 0.344 | 5.82 | 5.92 | 5.6 | 2.38 | 4.77 |
| TCTTGTCGATCAAAGGTTAAGAAAGCCGAAGCCT | 1.41 | 1.95 | 0.175 | 1.9 | 0.245 | 3.76 | 5.79 | 6.32 | 5.47 | 6.64 |
| AATACAGGGTCATCGTAGGCGAGAGTACGCACAG | 7.5 | 6.16 | 2.08 | 4.6 | 1.54 | 5.94 | 6.58 | 6.21 | 2.48 | 4.92 |
| GCGACTGGGGCATCAGCAGGTTACCATGACTTAA | -0.337 | -0.256 | -0.454 | 0.309 | -1.08 | 0.903 | 0.918 | 0.462 | -0.743 | -0.0721 |
| TGAATGAGGGTATAAGATCAGGGAACGTTGCAAA | 0.413 | 0.344 | -0.145 | 0.00334 | 0.501 | 0.874 | 0.576 | 1.23 | 1.11 | 0.839 |
| ATCTCTAGGTAACCAGGTTCAGTGAATGCCGAAC | 0.339 | 0.277 | 0.415 | 0.528 | 0.703 | 1.37 | 0.883 | 0.861 | 0.15 | 0.492 |
| TCTGGCAGGCCAGAGGGTCACTCAAGAGGTACGG | 1.24 | 1.09 | -0.32 | 1.08 | -0.89 | 2.4 | 0.868 | 1.48 | 0.732 | 1.23 |
| CGAACTAAGTCAGAACAGGACAGTGAAGGATGAT | -0.105 | -0.427 | 0.0634 | -0.842 | -0.576 | -0.444 | 0.514 | -0.265 | 0.171 | -0.00279 |
| TCATATAGGTAAAACGTGAAAGTCGGTGTGGTAA | 0.91 | 0.644 | 0.37 | 0.856 | 0.255 | 2.09 | 2.92 | 4.34 | 4.63 | 4.71 |
| CCTTACGGATCACTGACAGGTTATAGCATTTGGA | 0.345 | 0.818 | 0.768 | 0.559 | 0.661 | 0.447 | 0.638 | 0.275 | 0.461 | 0.192 |
| CCGACTGGGGCAAGGTTACCAAAACGCACAGCCA | 0.221 | 0.494 | -0.00504 | 0.617 | -1.39 | 2.07 | 2.78 | 3.62 | 1.01 | 2.6 |
